Values without a mark were called inactive. For part of these data: Measured potencies and affinities stand elsewhere. Calls of active or inactive are those of the source. Unless noted, the rule behind the calls is not given here.
Tests used:
[1] = antimalarial activity against Dd2 strain (AID 2302;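 active = growth inhibition above 50% at the single 2 µM test dose, taken to imply half-maximal potency below 2 µM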;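 note: 0% = DMSO untreated growth and 100% = chloroquine plus artemisinin killed control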); details: P. falciparum Dd2 in RBCs, LDH growth readout, 72 h; at 2 µM; active compounds read high
[2] = human hepatoma cell viability loss – ATP luminescence, cytotoxicity control for P. falciparum antimalarial project, primary screen (AID 2303;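 active = inhibition above 50%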;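 note: 0% = DMSO wells and 100% = digitonin-killed cells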); details: HepG2 viability, 24-48 h, at 10 µM, active compounds read high
[3] = target: L-lactate dehydrogenase (Plasmodium falciparum (isolate CDC / Honduras)) (UniProt Q27743); assay: PfLDH activity inhibition – cell lysate, 3D7 strain, counter-screen for P. falciparum growth inhibition project (AID 2304);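 note: 0% = vehicle and 100% = reference inhibitor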; details: P. falciparum 3D7 crude extract, LDH APAD/NBT absorbance; at 2 µM; active compounds read high
Chain of L-lactate dehydrogenase (Plasmodium falciparum (isolate CDC / Honduras)) (Q27743 whole entry, looked up): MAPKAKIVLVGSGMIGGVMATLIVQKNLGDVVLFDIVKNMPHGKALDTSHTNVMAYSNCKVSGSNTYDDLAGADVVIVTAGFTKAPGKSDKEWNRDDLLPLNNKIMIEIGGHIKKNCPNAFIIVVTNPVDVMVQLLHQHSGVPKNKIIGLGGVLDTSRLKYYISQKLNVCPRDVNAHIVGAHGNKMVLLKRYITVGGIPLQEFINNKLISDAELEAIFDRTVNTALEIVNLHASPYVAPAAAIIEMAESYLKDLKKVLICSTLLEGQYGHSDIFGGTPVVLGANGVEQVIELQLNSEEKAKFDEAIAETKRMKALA

[4] = inhibition of 3D7 malaria parasite growth – strain 3D7 (AID 2306);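 note: 0% = DMSO wells and 100% = chloroquine plus artemisinin control wells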; details: P. falciparum 3D7 erythrocytic growth, LDH absorbance, 72 h; at 2 µM; active compounds read high
[5] = target: Calcium-dependent protein kinase 1 (Plasmodium falciparum (isolate 3D7)) (UniProt P62344); assay: PfCDPK1 kinase inhibitors, biochemical, TCAMS library (AID 1159585; cut-off not given, nearly all actives have IC50 up to about 0.98 µM;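 note: inhibitors leave more ATP so luminescence rises with inhibition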); details: recombinant PfCDPK1, Kinase-Glo ATP depletion luminescence
Chain of Calcium-dependent protein kinase 1 (Plasmodium falciparum (isolate 3D7)) (P62344 whole entry, looked up): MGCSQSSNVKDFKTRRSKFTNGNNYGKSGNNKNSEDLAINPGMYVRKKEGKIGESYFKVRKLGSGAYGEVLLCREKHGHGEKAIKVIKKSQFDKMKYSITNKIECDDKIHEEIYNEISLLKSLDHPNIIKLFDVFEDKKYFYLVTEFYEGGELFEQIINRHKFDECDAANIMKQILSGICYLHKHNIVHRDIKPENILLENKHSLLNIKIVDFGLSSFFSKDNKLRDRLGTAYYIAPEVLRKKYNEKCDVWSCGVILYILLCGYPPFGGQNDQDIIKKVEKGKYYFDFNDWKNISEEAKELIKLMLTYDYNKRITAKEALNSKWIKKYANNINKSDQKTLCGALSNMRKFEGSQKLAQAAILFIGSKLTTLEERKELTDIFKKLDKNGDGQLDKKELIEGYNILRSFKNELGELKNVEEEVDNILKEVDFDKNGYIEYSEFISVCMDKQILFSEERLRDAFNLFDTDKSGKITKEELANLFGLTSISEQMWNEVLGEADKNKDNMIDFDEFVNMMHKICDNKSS

[6] = target: Plasmodium falciparum protein kinase 6 (PK6, PF3D7_1337100) (UniProt Q8IDW1); assay: PfPK6 kinase inhibitors, biochemical, TCAMS library (AID 1159586); details: recombinant PfPK6, Kinase-Glo ATP depletion luminescence
Chain of Plasmodium falciparum protein kinase 6 (PK6, PF3D7_1337100) (Q8IDW1 1-305): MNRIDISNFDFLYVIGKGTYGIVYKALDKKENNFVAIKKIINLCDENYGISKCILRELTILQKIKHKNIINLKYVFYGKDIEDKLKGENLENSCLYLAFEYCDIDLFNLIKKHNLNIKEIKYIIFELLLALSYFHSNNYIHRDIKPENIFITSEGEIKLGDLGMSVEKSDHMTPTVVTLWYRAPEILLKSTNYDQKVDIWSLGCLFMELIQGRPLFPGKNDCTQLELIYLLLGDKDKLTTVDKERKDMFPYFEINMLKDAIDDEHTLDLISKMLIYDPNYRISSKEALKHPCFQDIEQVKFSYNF

[7] = target: Protein kinase 7 (PK7), Plasmodium falciparum 3D7 (PF3D7_0213400) (UniProt Q7YTF7); assay: inhibition of Plasmodium PK7 catalytic activity – biochemical, TCAMS antimalarial set, Kinase-Glo luminescence (AID 1159587); details: recombinant PfPK7, Kinase-Glo ATP depletion luminescence
Chain of Protein kinase 7 (PK7), Plasmodium falciparum 3D7 (PF3D7_0213400) (Q7YTF7 1-343): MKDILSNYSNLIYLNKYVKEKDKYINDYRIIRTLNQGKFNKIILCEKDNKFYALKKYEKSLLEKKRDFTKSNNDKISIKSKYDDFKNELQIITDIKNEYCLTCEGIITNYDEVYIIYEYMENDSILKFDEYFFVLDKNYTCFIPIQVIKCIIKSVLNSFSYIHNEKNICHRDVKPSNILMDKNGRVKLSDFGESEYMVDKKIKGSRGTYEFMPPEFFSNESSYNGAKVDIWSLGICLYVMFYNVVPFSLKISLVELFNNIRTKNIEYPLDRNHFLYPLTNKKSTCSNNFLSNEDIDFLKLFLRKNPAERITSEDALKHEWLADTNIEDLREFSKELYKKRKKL

[8] = target: Calcium-dependent protein kinase 4 (Plasmodium falciparum (isolate 3D7)) (UniProt Q8IBS5); assay: PfCDPK4 kinase inhibitors, biochemical, TCAMS library (AID 1159588; cut-off not given, nearly all actives have IC50 up to about 0.91 µM); details: recombinant PfCDPK4, Kinase-Glo ATP depletion luminescence
Chain of Calcium-dependent protein kinase 4 (Plasmodium falciparum (isolate 3D7)) (Q8IBS5 whole entry, looked up): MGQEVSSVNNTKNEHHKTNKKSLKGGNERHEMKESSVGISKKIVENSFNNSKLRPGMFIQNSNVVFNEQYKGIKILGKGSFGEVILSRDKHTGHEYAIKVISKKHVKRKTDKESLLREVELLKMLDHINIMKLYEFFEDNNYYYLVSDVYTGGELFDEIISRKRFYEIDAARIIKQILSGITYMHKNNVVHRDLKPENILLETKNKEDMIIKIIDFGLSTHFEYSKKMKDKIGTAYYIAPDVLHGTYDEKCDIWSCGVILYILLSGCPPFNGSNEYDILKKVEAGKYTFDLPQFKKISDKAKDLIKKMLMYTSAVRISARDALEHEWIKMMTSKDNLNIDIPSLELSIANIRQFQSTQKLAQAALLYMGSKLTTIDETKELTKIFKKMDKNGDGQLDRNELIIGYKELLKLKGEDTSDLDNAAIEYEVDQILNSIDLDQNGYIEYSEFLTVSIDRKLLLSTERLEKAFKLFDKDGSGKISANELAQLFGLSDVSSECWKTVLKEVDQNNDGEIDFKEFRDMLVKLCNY

Row | Structure (SMILES) | growth inhibition [1] | inhibition [2] | inhibition [3] [%] | growth inhibition [4] | outcome [5] | outcome [6] | outcome [7] | outcome [8]
1 | CN1CCN(CCCN(Cc2cccc(-c3cccc(CNC4CCCC4)c3)c2)C(=O)/C=C/c2ccccc2)CC1 | 99% (active) | 84% (active) | -5 | 101% (active) | inactive | inactive | inactive | inactive
2 | COc1ccc(C=CC(=O)NC(=O)c2ccccc2OC(=O)c2ccccc2)cc1OC | 90% (active) | 12% | 5 | 87% (active) | inactive | inactive | inactive | inactive
3 | COc1ccc(-c2ccc(NC(=O)c3ccc(F)cc3)cc2)cc1CN1CCCN(C)CC1 | 35% | 29% | -2 | 98% (active) | inactive | inactive | inactive | inactive
4 | O=C1NC(c2ccccc2)C2(CCN(CC(O)COc3cccc4ncccc34)CC2)O1 (configuration not stated) | 95% (active) | 5% | -4 | 92% (active) | inactive | inactive | inactive | inactive
5 | CS(=O)(=O)NCCCNCc1cccc(-c2ccc(-c3nc4ccccc4[nH]3)s2)c1 | -1% | 24% | 6 | 90% (active) | inactive | inactive | inactive | inactive
6 | O=C(c1cccs1)N1CCN(c2ccc([N+](=O)[O-])c(NC3CC3)c2)CC1 | 95% (active) | -5% | 2 | 100% (active) | inactive | inactive | inactive | inactive
7 | COc1ccc(-c2ccc(NC(=O)c3ccc(C#N)cc3)cc2)cc1CN1CCC(O)CC1 | 28% | 24% | 7 | 94% (active) | inactive | inactive | inactive | inactive
8 | Cc1cc(NC(=O)c2cccs2)ccc1OC1CCN(Cc2ccc(C#N)cc2)C1 (configuration not stated) | 61% (active) | 13% | -2 | 82% (active) | inactive | inactive | inactive | inactive
9 | COc1nc(Nc2cccc(C)c2)nc(OC)n1 | -5% | 46% | 1 | 94% (active) | inactive | inactive | inactive | inactive
10 | CC(C)COc1ccc(Cl)cc1Cc1ccc(-c2nc3cc(F)c(F)cc3[nH]2)o1 | 96% (active) | 27% | 4 | 95% (active) | inactive | inactive | inactive | inactive
11 | O=C(CNc1ccncc1)c1c[nH]c2ccccc12 | 62% (active) | 31% | -3 | 90% (active) | inactive | inactive | inactive | inactive
12 | COc1cc2nc(N3CCC(C(N)=O)CC3)nc(NCc3ccccc3)c2cc1OC | 23% | 23% | -7 | 100% (active) | inactive | inactive | inactive | inactive
13 | Cc1cc(C)c(O)c(-c2cc(C(=O)Nc3ccc(S(=O)(=O)N4CC(C)OC(C)C4)cc3)[nH]n2)c1 (configuration not stated) | 16% | 31% | -1 | 95% (active) | inactive | inactive | inactive | inactive
14 | Cc1ccc(Nc2nc(C)cc(NC3CC3)n2)cc1 | 15% | -4% | 5 | 97% (active) | inactive | inactive | inactive | inactive
15 | CN1CC[C@@H](Oc2cc(C(=O)NCc3ccc(Cl)c(Cl)c3)ccc2C(F)(F)F)C1 | 4% | 8% | 2 | 88% (active) | inactive | inactive | inactive | inactive
16 | O=C(CCc1cccnc1)Nc1ccc(-c2cccc(-c3nc4ccc(F)cc4[nH]3)c2)cc1 | 9% | 67% (active) | 2 | 86% (active) | inactive | inactive | inactive | inactive
17 | O=C(Nc1ccc(CCN2CCC(c3nc(COCC(F)(F)F)c(-c4ccccc4)o3)CC2)cc1)c1ccc(F)cc1 | 3% | 9% | 3 | 86% (active) | inactive | inactive | inactive | inactive
18 | C=CCn1c(Sc2ccc(C#N)c([N+](=O)[O-])c2)nnc1-c1cc(OC)cc(OC)c1 | 84% (active) | 12% | 0 | 96% (active) | inactive | inactive | inactive | inactive
19 | O=C(NCCN1CCOCC1)c1ccc(-c2ccc(CNCCCc3ccccc3)cc2)nc1 | 10% | -11% | -1 | 97% (active) | inactive | inactive | inactive | inactive
20 | CCN(CC)CCOC(=O)c1ccc(NC(=O)c2cn(-c3ccccc3)nc2-c2cccs2)cc1 | 59% (active) | 25% | 3 | 100% (active) | inactive | inactive | inactive | inactive

Row | Structure (SMILES) | growth inhibition [1] | inhibition [2] | inhibition [3] [%] | growth inhibition [4] | outcome [5] | outcome [6] | outcome [7] | outcome [8]
21 | Cc1ccc(F)c(OCC2CCN(c3ccc(C(=O)NC4CC4)cn3)CC2)c1 | 95% (active) | 4% | 2 | 94% (active) | inactive | inactive | inactive | inactive
22 | CN(Cc1ccc(NC(=O)CCC2CCN(C(=O)/C=C/c3ccc(Cl)c(Cl)c3)CC2)cc1)C1CCOCC1 | 2% | 10% | 0 | 94% (active) | inactive | inactive | inactive | inactive
23 | N#Cc1cccc(C(=O)Nc2cccc(-c3ccc(C(=O)NCCCN4CCOCC4)cc3)c2)c1 | 21% | 21% | -8 | 96% (active) | inactive | inactive | inactive | inactive
24 | O=C(NC1CCCCC1)N(Cc1ccc(-c2ccc(CNC3CCCC3)cc2)cc1)C1CCN(Cc2ccccc2)CC1 | 86% (active) | 31% | 3 | 99% (active) | inactive | inactive | inactive | inactive
25 | COc1cc2nc(NCCc3ccccc3)nc(NC(C)c3ccccc3)c2cc1OC (configuration not stated) | 100% (active) | 9% | 1 | 99% (active) | inactive | inactive | inactive | inactive
26 | COc1ccc(CNC2CCN(C)CC2)cc1-c1ccc(S(=O)(=O)NCc2ccccc2)c(F)c1 | 97% (active) | 53% (active) | 4 | 101% (active) | inactive | inactive | inactive | inactive
27 | COc1ccc2nccc([C@@H](O)CN3CCC(NCc4cn5cc(F)ccc5n4)CC3)c2c1 | 5% | 19% | -5 | 96% (active) | inactive | inactive | inactive | inactive
28 | c1cncc(CCNCc2ccc(-c3ccc(-c4nc5ccccc5[nH]4)s3)cc2)c1 | 99% (active) | 35% | -3 | 101% (active) | inactive | inactive | inactive | inactive
29 | CN(C)CCOc1cc(NC(=O)c2ccc(-c3ccc(Cl)cc3Cl)cc2)ccc1-c1ccccc1 | 26% | 45% | -4 | 98% (active) | inactive | inactive | inactive | inactive
30 | COc1cc(NC(=O)c2sc(-c3ccc(Cl)cc3)cc2NC(=O)N2CCCC2)ccc1OCCN1CCCC1 | 61% (active) | 22% | 0 | 101% (active) | inactive | inactive | inactive | inactive
31 | Cc1cccc2[nH]c(-c3cccc(-c4cccc(NC(=O)Nc5ccccc5)c4)c3)nc12 | 64% (active) | 8% | -6 | 101% (active) | inactive | inactive | inactive | inactive
32 | O=C(NCc1cccc(CN2CCOCC2)c1)c1cc(Br)cc(N2CCN(c3ccncc3)CC2)c1 | 29% | 25% | -2 | 99% (active) | inactive | inactive | inactive | inactive
33 | Cc1cnc(C(=O)Nc2ccc(-c3cccc(-c4nc5ccccc5[nH]4)c3)cc2)cn1 | 8% | 77% (active) | -3 | 93% (active) | inactive | inactive | inactive | inactive
34 | COc1ccc(C=NNc2cc(C)nc3ccccc23)c(OC)c1 | 94% (active) | 24% | -2 | 101% (active) | inactive | inactive | inactive | inactive
35 | C/C=C/C=C/C1=NCCc2cc(OCCC)ccc21 | 40% | -1% | -4 | 87% (active) | inactive | inactive | inactive | inactive
36 | Cc1cc(-c2cccc(CNCc3ccc(F)cc3)c2)ccc1S(=O)(=O)NCCN1CCCC1 | 64% (active) | 49% | 4 | 101% (active) | inactive | inactive | inactive | inactive
37 | CCC(C)NC(=O)Nc1cccc(-c2cccc(-c3nc4c(C)cccc4[nH]3)c2)c1 (configuration not stated) | 27% | 3% | 5 | 101% (active) | inactive | inactive | inactive | inactive
38 | CNC(=O)C(C)N(c1ccc(Cl)cc1)c1nc(C(C)(C)C)cs1 (configuration not stated) | 98% (active) | 0% | 7 | 99% (active) | inactive | inactive | inactive | inactive
39 | Cc1cc(C(=O)Nc2ccc3c(c2)CCN3C2CCN(Cc3cc(F)cc(F)c3F)C2)no1 (configuration not stated) | 96% (active) | -5% | 0 | 95% (active) | inactive | inactive | inactive | inactive
